STK33 kin inh = inhibitors of human STK33 kinase | hit rate 0.44% among 27,000 | ADP-Glo luminescence, MBP substrate | Q9BYT3 | inhibition, % at 12.5 µM; in the data active = inhibition above about 20%; inconclusive = no clear call, values can overlap the other calls
Target sequence (Q9BYT3 whole entry, looked up): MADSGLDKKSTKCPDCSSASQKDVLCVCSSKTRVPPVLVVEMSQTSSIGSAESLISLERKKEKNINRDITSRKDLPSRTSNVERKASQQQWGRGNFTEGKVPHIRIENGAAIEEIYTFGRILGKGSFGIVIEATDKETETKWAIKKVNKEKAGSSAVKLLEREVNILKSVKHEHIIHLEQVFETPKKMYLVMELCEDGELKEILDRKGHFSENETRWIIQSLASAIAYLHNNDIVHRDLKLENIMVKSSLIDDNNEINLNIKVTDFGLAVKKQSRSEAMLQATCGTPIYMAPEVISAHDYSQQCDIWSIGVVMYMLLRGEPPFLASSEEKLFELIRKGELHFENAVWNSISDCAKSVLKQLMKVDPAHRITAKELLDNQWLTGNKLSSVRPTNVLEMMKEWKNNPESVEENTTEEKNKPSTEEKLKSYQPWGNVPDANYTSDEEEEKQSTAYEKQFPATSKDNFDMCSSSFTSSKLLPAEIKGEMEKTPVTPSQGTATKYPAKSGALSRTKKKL
NOMO-1 viab = STK33 inhibitor candidate reducing NOMO-1 cell viability; NOMO-1 AML viability, CellTiter-Glo luminescence, 72 h; inhibition, % (no concentration beside the values); hit rate 7.5% among 37,000; AID 2330; in the data active = inhibition above about 80%; inconclusive = no clear call, values can overlap the other calls
PD-1 reversal = reversal of PD-1 mediated T-cell inhibition; primary human CD4 T cells, PD-L1 beads, CellTiter-Glo 96 h; activation, % (no concentration beside the values); 29,000 tested, under 10 active; call rule not given here
Each line names hits and unclear results; the compound was inactive in the other large screens. Shown is part of a subset that was picked to be rich in hits.

COc1ccc(NC(=O)Nc2ccc3c(c2)CC(=O)N([C@H](C)CO)C[C@H](C)[C@H](CN(C)Cc2ccc(Oc4ccccc4)cc2)O3)cc1	NOMO-1 viab inconclusive
CC(C)NC(=O)Nc1ccc2c(c1)CC(=O)N([C@@H](C)CO)C[C@@H](C)[C@@H](CN(C)S(=O)(=O)c1cn(C)cn1)O2	none
C[C@@H]1CN([C@@H](C)CO)C(=O)c2cccc(NC(=O)c3nc4ccccc4s3)c2O[C@@H]1CN(C)Cc1ccc(C(=O)O)cc1	none (no result: STK33 kin inh)
COc1ccc(S(=O)(=O)N(C)C[C@H]2Oc3ccc(NC(=O)Nc4ccc(C(F)(F)F)cc4)cc3CC(=O)N([C@@H](C)CO)C[C@H]2C)cc1	none
C[C@H]1CN([C@@H](C)CO)C(=O)c2cccc(NC(=O)c3ccncc3)c2O[C@H]1CN(C)Cc1ccc(C(=O)Nc2ccccc2N)cc1	none (no result: STK33 kin inh)
Cc1ccc(S(=O)(=O)N2c3ccccc3C(C)(c3ccccc3)CC2(C)C)cc1 (stereo not given)	NOMO-1 viab 108 (no result: STK33 kin inh)
C[C@H]1CN([C@@H](C)CO)C(=O)Cc2cc(NS(=O)(=O)c3ccc(Cl)cc3)ccc2O[C@@H]1CN(C)Cc1ccc(-c2ccccc2)cc1	NOMO-1 viab 124
Cc1ccc(S(=O)(=O)Nc2ccc3c(c2)C(=O)N([C@@H](C)CO)C[C@@H](C)[C@@H](CN(C)Cc2ccc(-c4ccccc4)cc2)O3)cc1	NOMO-1 viab 101 (no result: STK33 kin inh)
C[C@@H]1CN([C@@H](C)CO)C(=O)c2cccc(NC(=O)Nc3ccc(C(F)(F)F)cc3)c2O[C@H]1CN(C)Cc1ccc(-c2ccccc2)cc1	none (no result: STK33 kin inh)
C[C@@H]1CN([C@@H](C)CO)C(=O)c2cccc(NC(=O)Nc3ccc4c(c3)OCO4)c2O[C@@H]1CN(C)Cc1ccc(Cl)c(Cl)c1	none (no result: STK33 kin inh)
COC(=O)CNC(=O)c1cn(-c2ccccc2)nc1-c1ccc([N+](=O)[O-])cc1	none
COc1ccc(NC(=O)Nc2ccc3c(c2)CC(=O)N([C@H](C)CO)C[C@@H](C)[C@H](CN(C)S(=O)(=O)c2ccc(OC)cc2)O3)cc1	none
Cc1nnc(Nc2ccc(OCC(=O)N3CCN(c4ccccc4)CC3)cc2)c2ccccc12	NOMO-1 viab 88
C[C@@H]1CN([C@@H](C)CO)C(=O)c2cc(NC(=O)Nc3ccccc3)ccc2O[C@@H]1CN(C)C(=O)Nc1ccc(C(F)(F)F)cc1	NOMO-1 viab 102
C[C@@H]1O[C@@H](O[C@H]2[C@@H]3C=CO[C@@H](O[C@@H]4O[C@H](CO)[C@@H](O)[C@H](O)[C@H]4O)[C@@H]3[C@@]3(CO)O[C@@H]23)[C@H](O)[C@H](O)[C@H]1OC(=O)/C=C/c1ccccc1	none (no result: NOMO-1 viab, PD-1 reversal)
C[C@H]1CN([C@@H](C)CO)C(=O)c2cc(NC(=O)CCC(F)(F)F)ccc2O[C@@H]1CN(C)CC1CCCCC1	none
C[C@@H]1CN([C@@H](C)CO)C(=O)c2cc(NS(C)(=O)=O)ccc2O[C@H]1CN(C)CC1CCCCC1	none (no result: STK33 kin inh)
COc1ccc(S(=O)(=O)N(C)C[C@@H]2Oc3ccc(NC(=O)Nc4ccc5c(c4)OCO5)cc3CC(=O)N([C@H](C)CO)C[C@@H]2C)cc1	NOMO-1 viab 114
O=C1/C(=C\c2c[nH]c3ccccc23)C(c2ccccc2)Oc2ccccc21 (stereo not given)	NOMO-1 viab 121 (no result: STK33 kin inh)
C[C@H]1CC[C@@H]2[C@@H](C(=O)c3c(O)c([C@]4(O)CC[C@@H](O)[C@H]5O[C@H]54)c[nH]c3=O)[C@@H](C)C=C[C@H]2C1	NOMO-1 viab 121.1
CC(=O)Cc1ccccc1OCC(=O)O	none (no result: PD-1 reversal)
CC(=O)Nc1ccc(NC(=O)CN(C)S(=O)(=O)c2ccccc2)cc1	none (no result: PD-1 reversal)
CC(=O)OC[C@]12CCC(C)=CC1O[C@@H]1[C@H](O)[C@@H](O[C@H]3O[C@H](CO)[C@@H](O)[C@H](O)[C@H]3O)[C@@]2(C)C12CO2 (stereo not given in full)	none (no result: NOMO-1 viab, PD-1 reversal)
CCn1c(SCC(=O)Nc2cccc(Br)c2)nnc1-c1ccncc1	none
C[C@H]1CN([C@@H](C)CO)C(=O)c2cc(NC(=O)NC3CCCCC3)ccc2O[C@H]1CN(C)Cc1ccncc1	NOMO-1 viab 100.0
CS(=O)(=O)N(CC(=O)Nc1ccc(Cl)c(Cl)c1)c1ccc(Br)cc1	NOMO-1 viab 115
COc1ccc(S(=O)(=O)Nc2ccc3c(c2)C(=O)N([C@H](C)CO)C[C@H](C)[C@H](CN(C)C(=O)c2ccncc2)OCCCC[C@@H](C)O3)cc1	none
CCCCN1C(=O)C(O)(CC(=O)c2ccco2)c2ccccc21 (stereo not given)	NOMO-1 viab 119.3
C[C@H]1CN([C@@H](C)CO)C(=O)c2cccc(NC(=O)CCCCCC(=O)Nc3ccccc3N)c2O[C@@H]1CN(C)CC1CC1	NOMO-1 viab 120 (no result: STK33 kin inh)
C[C@H](CO)N1C[C@H](C)[C@H](CN(C)C(=O)Nc2ccccc2)Oc2ccc(NC(=O)Nc3ccc(C(F)(F)F)cc3)cc2C1=O	NOMO-1 viab 103 (no result: STK33 kin inh)
COc1ccc(/C=C/C(=O)CC(=O)/C=C/c2cccc(O)c2OC)cc1O	STK33 kin inh 123, NOMO-1 viab 115 (no result: PD-1 reversal)
O=C(COc1cccc(NC(=O)c2ccc(Cl)cc2)c1)c1ccccc1	none (no result: PD-1 reversal)
CNC[C@@H]1Oc2c(NS(=O)(=O)c3cn(C)cn3)cccc2C(=O)N([C@@H](C)CO)C[C@@H]1C	none (no result: STK33 kin inh)
CC(=O)c1cccc(NC(=O)CSc2nnc(-c3cc4ccccc4cc3O)n2C)c1	none
COc1ccc(NC(=O)Nc2cccc3c2O[C@H](CN(C)Cc2ccc(C(=O)Nc4ccccc4N)cc2)[C@H](C)CN([C@H](C)CO)C3=O)cc1	NOMO-1 viab 139.7 (no result: STK33 kin inh)
